Laboratory results: PubChem BioAssay (Tox21)
“And” between values parts separate entries of the source, which are not always exact repeats. Equal entries are not always repeated. Records with an inconclusive call do not appear. Entries that show only a call come without a potency. A number with no mark means an inactive call. The source made the active and inactive calls. Calls follow the shape of the dose curve; as a rule, active = well fitted inhibition curve with a large enough effect in the repeat runs; inconclusive = weak or mixed curves; inactive = no such curve, though single readings can be large or run the other way.

molecular target: Cytochrome P450 3A4 (Homo sapiens) (UniProt P08684); test: Cytochrome P450 Family 3 Subfamily A Member 4 (CYP3A4) small molecule antagonists: luciferase reporter qHTS assay (AID 1671201); conditions: P450-Glo CYP3A4 enzyme, luciferin luminescence, 1 h; series mostly up to 115 µM; also: nearly all actives have a fitted effect of over 50% in size
Description: National Center for Advancing Translational Sciences [NCATS]
U.S. Environmental Protection Agency [EPA]
National Institutes of Environmental Health Sciences [NIEHS]
National Toxicology Program [NTP]
U.S. Food and Drug Administration [FDA]
Cytochrome P450 (CYP) enzymes are membrane-bound hemeproteins that play a key role in metabolism of drugs and xenobiotics. Evaluation of the effect of chemicals on CYP isozymes is useful to minimize the adverse drug reactions and toxicities in drug development process. Tox21 chemicals were tested for their effect on CYP enzyme activities by using P450-Glo (TM) screening systems (Promega Corporation, Madison, WI). These systems provide a luminescent method containing proluciferin substrates and are converted to luciferin products by CYP isozymes. The luciferin products formed are detected with a luciferin detection reagent, and the amount of light produced is proportional to CYP activity. P450-Glo (TM) CYP3A4 screening system (Catalog. No. V9910) was used to detect the compounds that interfere in CYP3A4 activity. The positive control compound used for CYP3A4 assay is ketoconazole (Sigma-Aldrich, St. Louis, MO).
Tox21 Assay Protocol Summary:
Two ul of enzyme-substrate mix was dispensed into medium binding white/solid 1536-well plates (Greiner Bio-One North America Inc., Monroe, NC) using a BioRaptr Flying Reagent Dispenser (FRD, Beckman Coulter, Brea, CA). Compounds dissolved in DMSO and positive control (ketoconazole) were transferred to the assay plates at 23 nl using a Pintool station (Wako, San Diego, CA). The assay plates were incubated at room temperature for 10 min. Then 2 ul of NADPH regeneration solution was added to each well of the assay plates using an FRD and incubated at room temperature for 1 h. The reaction was stopped by adding 4 ul of detection reagent using an FRD and after 20 min incubation at room temperature the luminescence signal was measured using a ViewLux plate reader (Perkin Elmer, Shelton, CT). Data were expressed as relative luminescence units.
Potency is read from the fitted curve at half-maximal effect.

Sequence of Cytochrome P450 3A4 (Homo sapiens) (P08684 whole entry, looked up): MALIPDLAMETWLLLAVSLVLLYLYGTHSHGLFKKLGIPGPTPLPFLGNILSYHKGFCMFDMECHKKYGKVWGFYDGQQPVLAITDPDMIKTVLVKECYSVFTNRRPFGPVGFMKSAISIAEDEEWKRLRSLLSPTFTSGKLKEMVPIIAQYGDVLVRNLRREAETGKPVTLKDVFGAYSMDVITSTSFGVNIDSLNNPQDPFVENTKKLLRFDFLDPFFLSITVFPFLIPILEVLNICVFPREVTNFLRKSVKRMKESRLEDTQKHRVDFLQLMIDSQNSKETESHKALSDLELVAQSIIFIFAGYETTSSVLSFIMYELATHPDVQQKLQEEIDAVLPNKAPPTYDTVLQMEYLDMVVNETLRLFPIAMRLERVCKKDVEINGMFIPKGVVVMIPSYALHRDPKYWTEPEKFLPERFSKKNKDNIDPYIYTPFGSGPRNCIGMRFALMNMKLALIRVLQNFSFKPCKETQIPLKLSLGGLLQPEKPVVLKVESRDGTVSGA

| SMILES | Potency | activity change, negative = inhibition |
| --- | --- | --- |
| C=CC(=O)Nc1cc2c(Nc3ccc(F)c(Cl)c3)ncnc2cc1OCCCN1CCOCC1 | 12.3 µM (active) | – |
| CCCCCCCCCCCCOC(=O)c1ccc(O)cc1 | 35.9 µM (active) | – |
| C=Cc1cccc(C)c1 | inactive | – |
| Clc1ccnc(Cl)n1 | inactive | – |
| CCN(CCN)c1cccc(C)c1 | 12.7 µM (active) and 35.6 µM (active) | – |
| O=S(=O)(O)c1ccc(Nc2nc(Nc3ccc(/C=C/c4ccc(Nc5nc(Nc6ccc(S(=O)(=O)O)cc6)nc(N(CCO)CCO)n5)cc4S(=O)(=O)O)c(S(=O)(=O)O)c3)nc(N(CCO)CCO)n2)cc1 | inactive | – |
| OC[C@H]1O[C@H](O[C@H]2O[C@H](CO)[C@@H](O)[C@H](O)[C@H]2O)[C@H](O)[C@@H](O)[C@@H]1O | inactive | – |
| CCCCOC(=O)CC | inactive | – |
| Clc1sc(Cl)c(Cl)c1Cl | inactive | – |
| O=S(=O)(O)c1ccc(N=Nc2c(O)ccc3ccccc23)cc1 | 35.6 µM (active) | – |
| COC(=O)c1ccccc1OC | inactive | – |
| O=C(c1ccc(O)c(O)c1)c1ccc(O)cc1O | 5.63 µM (active) | – |
| Fc1ccc(C(c2ccc(F)cc2)N2CCNCC2)cc1 | inactive | – |
| O[C@@H]([C@H](O)[C@H](O)CBr)[C@H](O)CBr | inactive | – |
| C=CC(C)(CCC=C(C)C)OC=O (stereo not given) | 31.7 µM (active) | – |
| Oc1cc(Cl)cc(Cl)c1Cl | inactive | – |
| CC(C)Cn1cnc2c(N)nc3ccccc3c21 | – | 54.2% [at 23.6 µM] |
| CCCC1CCC(=O)CC1 | inactive | – |
| CC(C)CCOC(=O)/C=C/c1ccccc1 | inactive | – |
| O=C(O)[C@H](O)[C@@H](O)[C@H](O[C@@H]1O[C@H](CO)[C@H](O)[C@H](O)[C@H]1O)[C@H](O)CO | inactive | – |

| SMILES | Potency | activity change, negative = inhibition |
| --- | --- | --- |
| CC(C)(C)c1csc(-c2cc3cc(OCc4ccccc4CC(=O)O)ccc3o2)n1 | inactive | – |
| CC1=CCC(=C(C)C)CC1 | 20 µM (active) | – |
| C=C(CC)C(=O)c1ccc(OCC(=O)O)c(Cl)c1Cl | inactive | – |
| COc1cccc(OC)c1C(=O)O | inactive | – |
| COc1ccc(NC(=O)CC(C)=O)cc1 | inactive | – |
| COc1cc(/C=C/c2ccccc2)oc(=O)c1 | 26.1 µM (active) | – |
| CCCC[P+](C)(CCCC)CCCC | inactive | – |
| CC(C)=CCNc1ncnc2c1ncn2[C@@H]1O[C@H](CO)[C@@H](O)[C@H]1O | inactive | – |
| O=C(O)c1ccc2cc(C(=O)O)ccc2c1 | inactive | – |
| [Cu+] | 39.9 µM (active) | – |
| COCCOc1cc2cc(C(=O)NC3CCN(C(C)C)CC3)n(CC(=O)Nc3ccc(Cl)cn3)c2cn1 | inactive | – |
| O=C(O)c1cc(=O)c2ccccc2o1 | inactive | – |
| OC1CCCc2ccccc21 (stereo not given) | inactive | – |
| OC1CCC(C2CCCCC2)CC1 (stereo not given) | inactive | – |
| CC(C)(C)C1CCC(=O)CC1 | inactive | – |
| C=C(C)C(=O)OCCCCCCCCCC | inactive | – |
| Cc1ccc(C(=O)O)cc1 | inactive | – |
| FC(F)(F)c1cccc(Cl)c1 | inactive | – |
| CCCCCCC1CCCC(=O)O1 (stereo not given) | inactive | – |
| CCC(C)(CCC(C)C)C(=O)[O][Sn]([CH3])([CH3])[O]C(=O)C(C)(CC)CCC(C)C (stereo not given) | inactive | – |
